Laboratory results from PubChem BioAssay (NCI).
Compounds without any hit were thinned out: in the full panel of roughly 83,000, 20% have a hit.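 Growth was measured after 48 h exposure to one concentration of compound in 96-well plates. Values under 10 count as active.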 A number with no mark means an inactive call. The source made the active and inactive calls.

Assays:
Experiment in all cases: NCI-60 one-dose screen, 48 h (100 = growth as untreated, 0 = no growth, -100 = all killed)
Settings in all cases: 10 µM unless noted
RPMI-8226 leukemia = tested on: RPMI-8226 leukemia
OVCAR-8 ovarian = tested on: OVCAR-8 ovarian
OVCAR-5 ovarian = tested on: OVCAR-5 ovarian
OVCAR-4 ovarian = tested on: OVCAR-4 ovarian
SK-OV-3 ovarian = tested on: SK-OV-3 ovarian
IGROV1 ovarian = tested on: IGROV1 ovarian
OVCAR-3 ovarian = tested on: OVCAR-3 ovarian
HS 578T breast = tested on: HS 578T breast
NCI/ADR-RES ovarian = tested on: NCI/ADR-RES ovarian
SR leukemia = tested on: SR leukemia

Compound	growth (RPMI-8226 leukemia)	growth (OVCAR-8 ovarian)	growth (OVCAR-5 ovarian)	growth (OVCAR-4 ovarian)	growth (SK-OV-3 ovarian)	growth (IGROV1 ovarian)	growth (OVCAR-3 ovarian)	growth (HS 578T breast)	growth (NCI/ADR-RES ovarian)	growth (SR leukemia)
O=C1/C(=C/c2cccc(Cl)c2)CCc2ccccc21	22.3%	91.1%	111%	100%	114%	94%	104%	110%	100%	–
O=c1c2c(=NCCCN3CCCC3)cc3c(=O)n(CCCN4CCCC4)c(=O)c4c(NCCCN5CCCC5)cc(c(O)n1CCCN1CCCC1)c2c4-3	–	–	-0.86% (active)	–	-6.65% (active)	-30.3% (active)	-21.8% (active)	-16.5% (active)	51.1%	3.03% (active)
COc1cccc(-c2nc(-c3ccc(N)cc3)co2)c1	89.5%	85.8%	115%	109%	118%	-0.817% (active)	82%	115%	92.8%	–
O=C1/C=C/[C@@H](O)[C@@H]2C[C@@H](O)C[C@H]2/C=C/CCC[C@H](CO)O1	37.4%	35.4%	52.8%	26.2%	50.7%	49.9%	-2.9% (active)	35.5%	15.9%	–
O=[N+]([O-])c1ccc(NS(=O)(=O)c2ccc(Cl)c(Cl)c2)cc1	35.6%	79.2%	113%	63.4%	94.3%	88.7%	78.3%	93.7%	83.2%	–
COc1cc(C(=O)c2cc3c(cc2C)OCO3)cc(OC)c1OC	39.1%	20.4%	43.1%	38%	11.1%	25.1%	5.31% (active)	44.3%	15.3%	–
COc1ccc(/C=C2\CCc3ccccc3C2=O)cc1	82.1%	90%	109%	89.6%	102%	81.8%	89.6%	97.3%	60.5%	–
CCN(CC)c1ccc(/C=C/C(=O)c2cccc(NS(C)(=O)=O)c2)cc1	–	–	64.4%	42.2%	51.1%	9.33% (active)	48.5%	28.5%	26.4%	-4.7% (active)
CC(=O)N1N=C(c2ccc(C(F)(F)F)cc2)CC1c1ccc2c(c1)OCO2 (stereo not drawn)	–	–	100%	–	104%	–	110%	97.8%	95.8%	89.5%
CC(=O)O[C@H]1CC[C@@]2(C)C(=CC[C@@H]3[C@@H]2CC[C@]2(C)C(c4cccnc4)=CC[C@@H]32)C1	–	–	95.6%	47.2%	76.7%	62.6%	70.3%	-7.37% (active)	45.4%	30.8%
O=C(/C=C/c1cccc(O)c1)c1cccc(-n2cc(-c3ccccc3)[nH]c2=O)c1	-45.4% (active)	9.12% (active)	-9.18% (active)	20.2%	106%	-30.5% (active)	-28% (active)	46%	3.96% (active)	–
COc1cccc(/C=C2\Cc3ccccc3C2=O)c1	98.6%	97.2%	111%	101%	101%	99.3%	110%	111%	105%	–
COc1cccc(N2CCN(c3cccc(C)n3)CC2)c1	115%	87.1%	96.5%	116%	107%	-11.8% (active)	87.5%	100%	95.5%	–
O=C1/C(=C/c2ccccc2Cl)CCc2ccccc21	95.4%	96.7%	109%	110%	116%	97.3%	112%	99.1%	102%	–
N#Cc1c(NC(=O)c2ccco2)[n+]([O-])c2cc(Cl)c(Cl)cc2[n+]1[O-]	92.2%	100%	87.4%	100%	118%	-12.2% (active)	109%	84.4%	88.7%	–
Fc1ccc(-c2nn3c(-c4cc(C(F)(F)F)cc(C(F)(F)F)c4)nnc3s2)cc1	95.6%	20%	95.1%	21.7%	-36.1% (active)	21.6%	12.7%	24.8%	40.9%	–
CCOc1cc(/C=C/C(=O)C(C(=O)/C=C/c2ccc(OC(=O)CNc3nc4ccccc4[nH]3)c(OCC)c2)C(=O)CNc2nc3ccccc3[nH]2)ccc1OC(=O)CNc1nc2ccccc2[nH]1	-74.4% (active)	9.36% (active)	11.5%	26.9%	29.4%	-33.2% (active)	-2.21% (active)	-4.12% (active)	24.3%	–
CCCCc1ccc(C(N)=O)nc1	88.6%	107%	96.2%	100%	99.5%	19.4%	107%	-48.3% (active)	106%	–
Cc1ccc2nc(-c3ccc(N(C)C)c(Br)c3)cn2c1	71%	93.8%	92.6%	115%	94.4%	-8.76% (active)	103%	83.2%	78.2%	–
Cc1cc(C(=O)Nc2ccc3cc(CN4CCOCC4)ccc3n2)c(C)n1-c1ccccc1	-21% (active)	4.27% (active)	83.1%	6.66% (active)	81.1%	66.4%	26.7%	82.3%	-5.82% (active)	–
C(#Cc1ccccc1C#Cc1ccccn1)c1ccc(OCCCCCCOc2ccc(C#Cc3ccccc3C#Cc3ccccn3)cc2)cc1	5% (active)	47.6%	85.4%	46.5%	80.9%	-48.8% (active)	35.5%	72.7%	40%	–
COc1ccc2c3c(ccc2c1)C(=O)/C(=C\O)CC3	–	–	107%	–	91.6%	111%	99.6%	–	96.3%	94.6%
O=C(C(=O)N1CCOCC1)c1cn(CCCn2cc(C(=O)C(=O)N3CCOCC3)c3ccccc32)c2ccccc12	–	–	102%	–	111%	107%	119%	–	109%	103%
COc1cc(/C=C/C(=O)c2c(C)n([O-])c3ccccc3[n+]2=O)cc(OC)c1OC	9.32% (active)	30.6%	80.6%	46.9%	58.3%	-15.8% (active)	59.2%	43.2%	43.4%	–
CN(C)c1ccc(-n2nc3ccccc3n2)cc1	357%	97.3%	80.3%	115%	113%	-38.5% (active)	93.7%	96.4%	106%	–
COc1cc(/C=C/C(=O)C(C(=O)/C=C/c2ccc(OC(=O)CCNc3nnc(C)s3)c(OC)c2)C(=O)CCNc2nnc(C)s2)ccc1OC(=O)CCNc1nnc(C)s1	-75.2% (active)	7.54% (active)	37.1%	35.9%	45.4%	-37.6% (active)	2.15% (active)	18.2%	31.8%	–
O=C1/C(=C/c2ccc(F)cc2)Cc2ccccc21	98%	101%	92.6%	87.7%	110%	105%	110%	109%	107%	–
CCOC(=O)N1CCC(N=C2CSc3nnc(-c4cc(C(F)(F)F)cc(C(F)(F)F)c4)n3N2)CC1	29%	22.2%	25.6%	25.1%	41.4%	44.1%	28.5%	21.5%	14.1%	–
BrC1CC(Br)c2c1c1c(c3c2C(Br)CC3Br)C(Br)CC1Br (stereo not drawn)	92.9%	85.2%	99.2%	106%	102%	-20.2% (active)	150%	93.6%	91%	–
